Where “and” joins values, the source holds several entries; their conditions need not be identical. Equal values may be shown once. Inconclusive results are not listed. More than one record can exist for a structure, and the calls need not agree. Calls of active or inactive are those of the source. Unless noted, the call rests on the fitted dose curve; in most records, active means well fitted curve in the direction sought with a large enough effect in the repeat runs; inconclusive means weak or mixed curves; inactive means no such curve, though single readings can be large; an effect the other way counts as inactive or inconclusive. Starred links: 1 amine or outer side, 2 acyl side, 3 side chain; linkers in the order of their positions; H or OH if unused. Positions of bridges follow the written chain, without caps; N, C: chain ends. Non-standard residues stand in square brackets, D forms with d. Residues, ends and D or L forms follow the SMILES beside them. Chains are numbered I, II in the order given. Actinocin(9to1) = Cc1c2oc3c(C)ccc(C(=O)[*:1])c3nc-2c(C(=O)[*:2])c(N)c1=O; NMeV = CN[C@H](C(=O)O)C(C)C; Sar = CNCC(=O)O
Assays:
[1] = qHTS assay to test for compound auto fluorescence at 535 nm (green) in HEK293 cells (AID 720680)
[2] = qHTS assay to test for compound auto fluorescence at 460 nm (blue) in HEK293 cell free culture (AID 720681)
Summary of the method: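 Compounds were added to cell-free DMEM with 10% FBS and fluorescence read directly. The blue channel used 405 nm excitation and 460 nm emission, with triamterene as the reference fluorophore.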

[3] = qHTS assay to test for compound auto fluorescence at 535 nm (green) in HEK293 cell free culture (AID 720682)
Summary of the method: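 Steps: dispense DMEM/10% FBS into empty wells; pin in compound or DMSO; measure fluorescence at 485/535 nm. Values are fluorescein equivalents.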

[4] = qHTS assay to test for compound auto fluorescence at 590 nm (red) in HEK293 cell free culture (AID 720683)
Summary of the method: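 Cell-free wells of DMEM with 10% FBS received compound, and intrinsic fluorescence was read at excitation/emission 540/590 nm. Values expressed as equivalence to Rose Bengal sodium.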

[5] = qHTS assay to test for compound auto fluorescence at 590 nm (red) in HepG2 cell free culture (AID 720684)
Summary of the method: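 Auto fluorescence equivalency versus Rose Bengal sodium, red channel Ex/Em 540/590 nm; compounds in cell-free MEM/10% FBS; DMSO vehicle control.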

[6] = qHTS assay to test for compound auto fluorescence at 460 nm (blue) in HepG2 cell free culture (AID 720685)
Summary of the method: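 Cell-free plates of MEM plus 10% FBS received 23 nL compound or DMSO vehicle; blue-channel (405/460 nm) intensity scored against triamterene as reference fluorophore.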

[7] = qHTS assay to test for compound auto fluorescence at 535 nm (green) in HepG2 cell free culture (AID 720686)
[8] = qHTS assay to test for compound auto fluorescence at 460 nm (blue) in HepG2 cells (AID 720687)
Summary of the method: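 HepG2 cells in MEM with 10% FBS, attached overnight at 37 C, were exposed to compound or DMSO for 1 hr at 37 C, 5% CO2. Blue fluorescence was read at 405/460 nm, with triamterene as reference fluorophore.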

[9] = target: Glucocorticoid receptor (Homo sapiens) (UniProt P04150); assay: qHTS assay to identify small molecule agonists of the glucocorticoid receptor (GR) signaling pathway (AID 720691; active means well fitted activation curve with a large enough effect in the signal ratio in the repeat runs, not every such curve was filed as active; the % refers to the signal ratio)
Glucocorticoid receptor (Homo sapiens), sequence (P04150 whole entry, looked up): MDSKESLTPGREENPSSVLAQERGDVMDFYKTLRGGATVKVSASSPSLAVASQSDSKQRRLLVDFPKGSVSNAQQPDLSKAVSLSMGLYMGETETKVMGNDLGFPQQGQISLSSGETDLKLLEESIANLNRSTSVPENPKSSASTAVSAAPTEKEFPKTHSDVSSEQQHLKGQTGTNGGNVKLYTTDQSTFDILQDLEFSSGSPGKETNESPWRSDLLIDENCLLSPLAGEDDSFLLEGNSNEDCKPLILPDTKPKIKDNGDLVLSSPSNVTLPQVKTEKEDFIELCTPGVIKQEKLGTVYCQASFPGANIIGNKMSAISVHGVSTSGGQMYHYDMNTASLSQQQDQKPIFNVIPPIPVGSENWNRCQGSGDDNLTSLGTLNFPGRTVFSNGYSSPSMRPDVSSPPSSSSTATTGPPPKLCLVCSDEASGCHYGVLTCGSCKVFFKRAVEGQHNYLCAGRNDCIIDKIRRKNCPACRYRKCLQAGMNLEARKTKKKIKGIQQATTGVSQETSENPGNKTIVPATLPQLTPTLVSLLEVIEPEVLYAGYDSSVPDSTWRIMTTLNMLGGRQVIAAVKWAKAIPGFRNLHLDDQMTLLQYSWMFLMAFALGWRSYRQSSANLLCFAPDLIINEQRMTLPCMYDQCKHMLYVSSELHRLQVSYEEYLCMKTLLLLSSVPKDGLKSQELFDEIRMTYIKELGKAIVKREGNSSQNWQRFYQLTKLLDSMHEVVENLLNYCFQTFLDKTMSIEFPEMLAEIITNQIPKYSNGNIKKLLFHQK
Summary of the method: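 HeLa GR-bla reporter line; cells pre-incubated 4 h, compound in DMSO 18 h at 37 C; LiveBLAzer B/G FRET substrate 2 h RT; fluorescence intensity read-out.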

[10] = target: Glucocorticoid receptor (Homo sapiens) (UniProt P04150); assay: qHTS assay to identify small molecule antagonists of the glucocorticoid receptor (GR) signaling pathway (AID 720692; active means well fitted inhibition curve with a large enough effect in the signal ratio in the repeat runs, not every such curve was filed as active; the % refers to the signal ratio; further: potency means the concentration at half of the fitted maximal effect)
Summary of the method: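 Read-out: beta-lactamase FRET substrate fluorescence, 2 h at room temperature, in HeLa cells stably carrying a GRE-driven bla reporter. Compounds were co-incubated with 5 nM dexamethasone agonist (final) for 18 h at 37 C.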

[11] = qHTS assay for identifying genotoxic compounds that show differential cytotoxicity against isogenic chicken DT40 cell lines with known DNA damage response pathways - wild type cell line (AID 743012); further: nearly all actives have a fitted effect of over 60% in size; further: potency means the concentration at half of the fitted maximal effect
Summary of the method: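 CellTiter-Glo luminescence readout of viability in wild type DT40 cells after 40 h compound exposure at 37 C/5% CO2; 300 cells/well; reagent incubated 30 min at room temperature before reading.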

[12] = qHTS assay for identifying genotoxic compounds that show differential cytotoxicity against isogenic chicken DT40 cell lines with known DNA damage response pathways - Rev3 mutant cell line (AID 743014); further: nearly all actives have a fitted effect of over 55% in size; further: potency means the concentration at half of the fitted maximal effect
[13] = qHTS assay for identifying genotoxic compounds that show differential cytotoxicity against isogenic chicken DT40 cell lines with known DNA damage response pathways - Rad54/Ku70 mutant cell line (AID 743015); further: nearly all actives have a fitted effect of over 60% in size; further: potency means the concentration at half of the fitted maximal effect
[14] = target: Androgen receptor (Homo sapiens) (UniProt P10275); assay: qHTS assay to identify small molecule agonists of the androgen receptor (AR) signaling pathway using the MDA cell line (AID 743040; further: nearly all actives have a fitted effect of over 20% in size)
Androgen receptor (Homo sapiens), sequence (P10275 whole entry, looked up): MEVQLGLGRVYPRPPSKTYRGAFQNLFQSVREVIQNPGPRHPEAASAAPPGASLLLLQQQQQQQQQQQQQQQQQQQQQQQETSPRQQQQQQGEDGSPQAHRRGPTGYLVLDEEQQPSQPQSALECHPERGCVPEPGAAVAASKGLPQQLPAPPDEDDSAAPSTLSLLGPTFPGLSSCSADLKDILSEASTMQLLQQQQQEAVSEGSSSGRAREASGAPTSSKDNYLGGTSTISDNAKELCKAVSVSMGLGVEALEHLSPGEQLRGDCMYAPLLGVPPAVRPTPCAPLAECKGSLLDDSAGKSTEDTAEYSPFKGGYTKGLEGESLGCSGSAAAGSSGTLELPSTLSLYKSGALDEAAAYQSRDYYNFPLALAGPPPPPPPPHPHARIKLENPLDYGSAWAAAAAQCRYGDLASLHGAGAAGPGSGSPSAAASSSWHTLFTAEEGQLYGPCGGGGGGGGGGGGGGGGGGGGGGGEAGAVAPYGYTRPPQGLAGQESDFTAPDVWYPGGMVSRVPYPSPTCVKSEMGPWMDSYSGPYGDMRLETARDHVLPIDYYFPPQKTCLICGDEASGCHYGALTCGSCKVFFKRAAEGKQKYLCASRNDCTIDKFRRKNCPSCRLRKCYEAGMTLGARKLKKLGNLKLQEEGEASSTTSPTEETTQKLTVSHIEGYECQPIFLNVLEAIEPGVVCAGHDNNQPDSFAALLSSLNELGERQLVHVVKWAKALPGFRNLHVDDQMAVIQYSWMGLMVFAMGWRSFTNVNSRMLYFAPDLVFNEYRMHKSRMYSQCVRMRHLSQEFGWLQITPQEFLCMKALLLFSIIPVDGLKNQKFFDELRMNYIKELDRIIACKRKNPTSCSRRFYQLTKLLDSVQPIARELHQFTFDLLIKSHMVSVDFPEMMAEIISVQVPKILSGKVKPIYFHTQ
Summary of the method: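 Testing was done with the MDA-kb2 AR-luc line, a human breast carcinoma stably transfected with MMTV-luciferase containing AR and GR response elements. Cells were exposed 16 h at 37C before ONE-Glo luminescence detection.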

[15] = qHTS assay to identify small molecule antagonists of the androgen receptor (AR) signaling pathway using the MDA cell line - cell viability counter screen (AID 743041; further: nearly all actives have a fitted effect of over 45% in size; further: potency means the concentration at half of the fitted maximal effect)
Summary of the method: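 Compound exposure lasted 16 h at 37C in MDA-kb2 AR-luc cells stimulated with R1881. Protease-based CellTiter-Fluor reagent was applied for the final 30 min and fluorescence measured.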

[16] = qHTS assay to identify small molecule antagonists of the glucocorticoid receptor (GR) signaling pathway - cell viability counter screen (AID 720693); further: nearly all actives have a fitted effect of over 55% in size; further: potency means the concentration at half of the fitted maximal effect
[17] = qHTS assay to identify small molecule antagonists of the androgen receptor (AR) signaling pathway - cell viability counter screen (AID 743033; further: nearly all actives have a fitted effect of over 45% in size; further: potency means the concentration at half of the fitted maximal effect)
[18] = target: Androgen receptor (Homo sapiens) (UniProt P10275); assay: qHTS assay to identify small molecule antagonists of the androgen receptor (AR) signaling pathway (AID 743035; active means well fitted inhibition curve with a large enough effect in the signal ratio in the repeat runs, not every such curve was filed as active; the % refers to the signal ratio; further: potency means the concentration at half of the fitted maximal effect)
Summary of the method: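 AR-bla HEK293 reporter cells; 4 h settle at 37C/5% CO2; compound + R1881 agonist, 16 h at 37C; LiveBLAzer B/G FRET substrate 2 h RT; fluorescence intensity read. qHTS format.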

[19] = target: Androgen receptor (Homo sapiens) (UniProt P10275); assay: qHTS assay to identify small molecule antagonists of the androgen receptor (AR) signaling pathway using the MDA cell line (AID 743042; further: nearly all actives have a fitted effect of over 55% in size; further: potency means the concentration at half of the fitted maximal effect)
Summary of the method: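 MDA-kb2 breast carcinoma cells carrying MMTV-luciferase (AR/GR responsive) were co-treated with compounds and the agonist R1881 for 16 h at 37C. Inhibition read as ONE-Glo luminescence; CellTiter-Fluor fluorescence measured in parallel for cytotoxicity.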

[20] = target: Androgen receptor (Homo sapiens) (UniProt P10275); assay: qHTS assay to identify small molecule agonists of the androgen receptor (AR) signaling pathway (AID 743036; active means well fitted activation curve with a large enough effect in the signal ratio in the repeat runs, with a control signal flat, not every such curve was filed as active; the % refers to the signal ratio; further: potency means the concentration at half of the fitted maximal effect)
Summary of the method: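 Reporter line: GeneBLAzer AR-UAS-bla-GripTite (HEK293). Steps: plate cells, 4 h rest, add compounds, 16 h at 37C, add LiveBLAzer B/G substrate, 2 h at RT, read fluorescence.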

Measured: Potency

C=CC(=O)OCCCCCCOC(=O)C=C
active: [10] 39.4 µM and 43.6 µM | [11] 24.3 µM | [12] 55.1 µM and 30.6 µM | [13] 69.4 µM and 24.3 µM
not listed: [16] | [17] | [18] | [19] | [20]
inactive: all other assays above

CCC(CO)(CO)COCC(CC)(CO)CO
not listed: [10] | [12] | [14] | [18] | [19] | [20]
inactive: all other assays above

O=C(O[C@@H]1Cc2c(O)cc(O)cc2O[C@@H]1c1cc(O)c(O)c(O)c1)c1cc(O)c(O)c(O)c1
active: [12] 54.6 µM
not listed: [11] | [13] | [14] | [18] | [19] | [20]
inactive: all other assays above

CC(C(O)c1ccc(O)cc1)N1CCC(Cc2ccccc2)CC1 (stereo not drawn)
active: [11] 2.11 µM | [12] 0.335 µM | [13] 668 nM
not listed: [10] | [14] | [15] | [18] | [19] | [20]
inactive: all other assays above

O=C(O)c1cccc(C(=O)O)c1
not listed: [11] | [12] | [13] | [14] | [18] | [19] | [20]
inactive: all other assays above

O=C1NCC2(CCN(CCc3ccccc3)CC2)O1
not listed: [11] | [12] | [13] | [14] | [16] | [18] | [19] | [20]
inactive: all other assays above

CCCC(=O)c1ccccc1
not listed: [11] | [12] | [20]
inactive: all other assays above

CCCCCCC(O)CCCCCCCCCCC(=O)O (stereo not drawn)
not listed: [10] | [13] | [14] | [18] | [19] | [20]
inactive: all other assays above

CC[C@]1(O)C[C@@H]2CN(CCc3c([nH]c4ccccc34)[C@@](C(=O)OC)(c3cc4c(cc3OC)N(C)[C@H]3[C@@](O)(C(=O)OC)[C@H](OC(C)=O)[C@]5(CC)C=CCN6CC[C@]43[C@@H]65)C2)C1
active: [11] 53.1 nM and 29.8 nM | [12] 53.1 nM and 29.8 nM | [13] 75 nM and 53.1 nM
not listed: [10] | [14] | [17] | [18] | [19] | [20]
inactive: all other assays above

O=Cc1ccc(Cl)cc1
active: [20] 19400 nM
not listed: [9] | [10] | [14]
inactive: all other assays above

Cc1c2oc3c(C)ccc(C(=O)N[C@@H]4C(=O)N[C@H](C(C)C)C(=O)N5CCC[C@H]5C(=O)N(C)CC(=O)N(C)[C@@H](C(C)C)C(=O)O[C@@H]4C)c3nc-2c(C(=O)N[C@@H]2C(=O)N[C@H](C(C)C)C(=O)N3CCC[C@H]3C(=O)N(C)CC(=O)N(C)[C@@H](C(C)C)C(=O)O[C@@H]2C)c(N)c1=O (I: T[dV]P[Sar][NMeV] / II: T[dV]P[Sar][NMeV]; ester I:1-I:C, II:1-II:C; linker I:N-II:N via Actinocin(9to1))
active: [10] 134 nM | [16] 239 nM and 9.5 nM | [11] 6.7 nM and 1.1 nM | [12] 7.5 nM and 0.7 nM | [13] 2.4 nM | [18] 23.9 nM and 1 nM | [19] 15 nM and 4.2 nM
not listed: [9] | [15]
inactive: all other assays above

Nc1ccc(O)cc1
active: [10] 49000 nM | [16] 15.1 µM and 25.5 µM | [15] 29.8 µM and 48.6 µM and 56.6 µM | [19] 5.96 µM and 12.2 µM and 25.3 µM
not listed: [9] | [11] | [12] | [13] | [18]
inactive: all other assays above

CC1=CC(=O)c2ccccc2C1=O
active: [11] 21.1 µM and 13.7 µM | [12] 23.7 µM and 12.2 µM | [13] 26.6 µM and 15.4 µM
inactive and 21.9 µM (active): [17]
inactive and 30.6 µM (active): [19]
not listed: [10] | [15] | [16] | [20]
inactive: all other assays above

Reference: PubChem BioAssay (Tox21)
